Source: PubChem
Only some compounds are listed: those with a hit (about 10% of all), similar ones and a draw of the others.
HEK293 tox – kills HEK 293 cells; HEK 293 viability, ATP luminescence (CellTiter-Glo), 48-72 h; Potency, µM (doses to about 115 µM), for inactives: at the highest dose activity change, negative = cytotoxicity, usual class: inhibitors; actives 6.6% (n = 94,000); AID 1345083; also: % is scaled to controls: 0 for no effect and ±100 for the full control effect; nearly all actives have a fitted effect of over 60% in size
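Cytotoxicity was scored by loss of ATP-coupled luminescence (CellTiter-Glo) in HEK 293 cells. Compound treatment ran 48 or 72 hr at 37 degree Celsius, 5% CO2, 95% humidity.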
3T3 cytotox – NIH 3T3 cell cytotoxicity; NIH 3T3 viability, CellTiter-Glo ATP luminescence, 48-72 h; Potency, µM (series often up to 96.7 µM), for the others: top-dose activity change, negative = cytotoxicity, most hits filed as inhibitors; actives 4.3% (n = 94,000); AID 1345082; also: % is scaled to controls: 0 for no effect and ±100 for the full control effect; nearly all actives have a fitted effect of over 55% in size
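ATP-dependent luminescence (CellTiter-Glo) served as the viability signal for NIH 3T3 cells treated with compound for 48 or 72 hr at 37 °C.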
hNpr1 antagonist – antagonists of human natriuretic peptide receptor Npr1. Potency, µM (doses to about 46.3 µM), inactives show at the top dose activity change, negative = inhibition, most hits filed as inhibitors. HEK293 hNpr1 GloSensor cGMP, ANP-stimulated luminescence. actives 1.6% (n = 76,000). P16066; calls by dose curve; also: % is scaled to controls: 0 for no effect and ±100 for the full control effect; nearly all actives have a fitted effect of over 60% in size
Target sequence (P16066 whole entry, looked up): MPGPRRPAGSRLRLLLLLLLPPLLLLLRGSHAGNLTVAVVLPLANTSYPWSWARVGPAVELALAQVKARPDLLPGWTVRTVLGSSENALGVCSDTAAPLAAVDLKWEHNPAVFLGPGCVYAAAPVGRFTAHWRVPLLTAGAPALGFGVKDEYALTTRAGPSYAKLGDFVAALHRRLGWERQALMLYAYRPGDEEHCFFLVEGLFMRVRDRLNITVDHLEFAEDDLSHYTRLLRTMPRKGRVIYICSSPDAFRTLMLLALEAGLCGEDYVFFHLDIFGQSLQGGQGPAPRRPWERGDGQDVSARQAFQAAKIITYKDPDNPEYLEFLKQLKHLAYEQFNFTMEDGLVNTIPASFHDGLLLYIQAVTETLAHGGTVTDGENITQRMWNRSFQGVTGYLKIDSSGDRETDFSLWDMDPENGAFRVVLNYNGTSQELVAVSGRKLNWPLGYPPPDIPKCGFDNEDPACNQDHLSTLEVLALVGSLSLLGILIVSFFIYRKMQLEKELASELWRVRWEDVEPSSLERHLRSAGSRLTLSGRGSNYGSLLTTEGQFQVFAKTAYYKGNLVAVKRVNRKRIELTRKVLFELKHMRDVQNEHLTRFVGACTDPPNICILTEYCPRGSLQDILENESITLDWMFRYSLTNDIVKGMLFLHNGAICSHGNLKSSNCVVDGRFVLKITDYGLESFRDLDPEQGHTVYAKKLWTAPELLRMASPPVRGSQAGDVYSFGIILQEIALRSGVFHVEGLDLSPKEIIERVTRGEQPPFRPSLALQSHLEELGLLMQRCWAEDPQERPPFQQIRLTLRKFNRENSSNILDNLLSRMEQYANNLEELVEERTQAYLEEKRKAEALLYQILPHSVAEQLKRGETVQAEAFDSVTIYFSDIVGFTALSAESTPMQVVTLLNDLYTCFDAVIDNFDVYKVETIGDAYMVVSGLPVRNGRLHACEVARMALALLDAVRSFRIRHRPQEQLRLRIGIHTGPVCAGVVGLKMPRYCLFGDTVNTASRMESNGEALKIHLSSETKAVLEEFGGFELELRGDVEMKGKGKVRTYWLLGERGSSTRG
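HEK293 cells stably expressing human Npr1 and cGMP GloSensor pGS-40F, loaded 2 h with 2% GloSensor reagent, given compound 30 min at room temperature. Luminescence read before and 20 min after 0.1 nM hNppA.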
Luciferase inh – Photinus pyralis luciferase inhibition; AID 1347043; P08659; Potency, µM (titrated, usually from 115 µM), most hits filed as inhibitors; purified P. pyralis luciferase, luminescence, biochemical; actives 2.5% (n = 76,000); also: % is scaled to controls: 0 for no effect and ±100 for the full control effect; nearly all actives have a fitted effect of over 65% in size
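Cell-free enzyme assay, 10nM P. pyralis luciferase, luciferin and ATP each at 10uM. Inhibition profiled over a 6-point titration, read as luminescence.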
GPT2 inh – inhibitors of human GPT2 alanine aminotransferase. actives 0.25% (n = 100,000). Q8TD30. Potency, µM (top dose mostly 57.7 µM), inactives show at the highest dose activity change, negative = inhibition, hits mostly inhibitors. Recombinant GPT2, coupled pyruvate oxidase/HRP Amplex Red fluorescence; also: % is scaled to controls: 0 for no effect and ±100 for the full control effect; nearly all actives have a fitted effect of over 60% in size
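Fluorescence of coupled pyruvate oxidase/HRP/Amplex Red system (50uM Amplex, 30 min, dark) reports pyruvate formed by GPT2. Enzyme reaction: 10ng/uL GPT2, 2mM L-alanine, 250uM a-KG, 30 min room temperature, pH 7.5; 50uM AOA control.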
NPR1 antag cnf – hNpr1 antagonism, confirmation assay; shares compounds with hNpr1 antagonist; HEK293 hNpr1 cGMP GloSensor luminescence, ANP-stimulated; Potency, µM (doses to about 57.6 µM), without a hit: at the highest dose activity change, negative = inhibition, hits mostly inhibitors; actives 76% (n = 1,400); AID 1347044; calls by dose curve; also: nearly all actives have a fitted effect of over 70% in size
NPR2 antag – hNpr2 antagonism, selectivity versus Npr1; shares compounds with hNpr1 antagonist; HEK293 hNpr2 GloSensor cGMP luminescence, CNP-stimulated; Potency, µM (top dose mostly 57.6 µM), for inactives: at the top dose activity change, negative = inhibition, hits mostly inhibitors; actives 67% (n = 1,400); calls by dose curve; also: nearly all actives have a fitted effect of over 70% in size
FLuc inh counter – counter-screen for Npr1 antagonists: firefly luciferase inhibitors. Potency, µM (doses to about 57.6 µM), for the others: at the highest dose activity change, negative = inhibition, hits mostly inhibitors. purified FLuc enzyme, luminescence, Km substrate. AID 1347047. actives 0.7% (n = 1,400). shares compounds with hNpr1 antagonist; also: 0% is about no effect
GloSensor ctrl – control cell line activity, Npr1 antagonist counter-screen; shares compounds with hNpr1 antagonist; HEK293 GloSensor cGMP, SNP-stimulated, luminescence; Potency, µM (series often up to 57.6 µM), for inactives: at the highest dose activity change, negative = inhibition, most hits filed as inhibitors; actives 69% (n = 1,400); AID 1347051; calls by dose curve; also: % is scaled to controls: 0 for no effect and ±100 for the full control effect; nearly all actives have a fitted effect of over 70% in size
* marks the source's active call; other numbers are inactive results; i = inactive; ? = inconclusive; nt = no result shown; [ ] = another dose, or the depositor's remark. Unless noted, calls follow the shape of the dose curve; as a rule, active = well fitted curve in the direction sought with a large enough effect; inconclusive = small, poorly fitted or top-dose-only effect, or another doubt; inactive = no such curve, though single readings can be large; an effect the other way counts as inactive or inconclusive. Potency is read from the fitted curve at half-maximal effect.

SMILES	HEK293 tox	3T3 cytotox	hNpr1 antagonist	Luciferase inh	GPT2 inh	NPR1 antag cnf	NPR2 antag	FLuc inh counter	GloSensor ctrl
Cc1cc(C)n(CCC(=O)NCC2CCN(c3cc(-c4ccccc4)[nH]n3)CC2)n1	-6%	1%	-4%	i	?	nt	nt	nt	nt
O=C(C1CCCC1)N1CCC(CCOc2ccccc2F)C1 (centres undefined)	?	?	-15%	i	-21%	nt	nt	nt	nt
O=C(NCCc1ccccc1)Nc1cnc2c(c1)CCC2	i	-12%	nt	nt	-11%	nt	nt	nt	nt
COc1cccc(C(=O)N2CCN(C(=O)c3cccc(-c4ccccc4OC)c3)CC2)c1	?	?	nt	nt	-1%	nt	nt	nt	nt
COc1ccc(CC(=O)NC2CCCN(c3cc(-c4ccc(Cl)cc4)[nH]n3)C2)cc1OC (centres undefined)	22µM*	?	11µM*	i	-19%	24µM*	15µM*	1%	24µM*
COc1ccc(C(=O)NC2CCCN(c3cc(-c4ccc(Cl)cc4)[nH]n3)C2)c(C)c1 (centres undefined)	-29%	-28%	?	i	i	?	?	-2%	?
N#Cc1cccc(OCc2nnc(C(=O)N3CCC[C@@H]3c3nc4ccccc4[nH]3)n2-c2ccccc2)c1	-13%	?	-17%	i	-7%	nt	nt	nt	nt
CCc1cnc(N2CCC(Oc3cnc4c(ccn4CCN[S+](C)(=O)[O-])c3)CC2)nc1	?	?	6.3µM*	i	2%	6.9µM*	9.7µM*	2%	6.9µM*
Fc1ccc(Nc2cnc3ccc(N4CCOCC4)nn23)cc1F	?	?	0%[70.6 µM]	i	-11%[88.5 µM]	nt	nt	nt	nt
CC1(COc2ccccc2)COc2ccc(C(=O)N3CCOCC3c3ccncc3)cc2N1 (centres undefined)	?	?	-25%	i	-11%	?	?	4%	?
CC(C)c1ccc(CC(=O)N2CCCc3ncc(C(=O)Nc4ccccc4)cc32)cc1	28µM*	28µM*	3.5µM*	i	0%[88.5 µM]	5.6µM*	6.3µM*	3%[86.2 µM]	5µM*
COc1ccc(C(=O)Nc2ccc3c(c2)CN(Cc2ccc(F)cc2)C(=O)C(C)O3)c(OC)c1 (centres undefined)	32µM*	?	?	i	i	24µM*	?	2%	24µM*
CCC(O)c1cc2n(n1)CCN(C(=O)c1ccc(-c3ccccc3)n1C)C2 (centres undefined)	32µM*	?	16µM*	i	-17%	24µM*	24µM*	-2%	24µM*
COc1ccccc1CC(=O)N1CCCc2ncc(C(=O)Nc3cccc(F)c3)cc21	63µM*	89µM*	32µM*	i	i	35µM*	35µM*	-15%[86.2 µM]	35µM*
CN1CCCC2(C1)CN(C)c1ccc(C(=O)NCCOc3ccccc3)cc12 (centres undefined)	?	?	0%[70.6 µM]	i	-6%[88.5 µM]	nt	nt	nt	nt
O=C(c1cccc(Cl)c1)N1CCN(C(=O)c2nnn3c2COC(c2ccc(F)cc2)C3)CC1 (centres undefined)	?	?	13µM*	i	1%	24µM*	24µM*	0%	24µM*
Cc1noc(C)c1CN1CCc2nc(C(=O)Nc3cccc(C(F)(F)F)c3)oc2CC1	?	?	32µM*	i	2%[88.5 µM]	28µM*	31µM*	-11%[86.2 µM]	20µM*
O=C(C1CCCN(Cc2cccc(-c3ccsc3)c2)C1)N1CCOCC1 (centres undefined)	?	?	nt	nt	i	nt	nt	nt	nt
CC(c1c[nH]c2ccccc12)C(O)C(=O)O (centres undefined)	nt	nt	nt	nt	1%	nt	nt	nt	nt
CNC(=O)c1cc[nH]c1C1CCCN(C(=O)CCc2nc3ccccc3[nH]2)C1 (centres undefined)	-18%	-4%	6%	i	i	nt	nt	nt	nt
CC(=O)NC1CCCN(c2ccnc3ccnn23)C1 (centres undefined)	-4%[172 µM]	-8%[138 µM]	nt	nt	i	nt	nt	nt	nt
O=C(c1ccc2c(c1)OCO2)N1CCC(Cc2nc(-c3ccc(F)cc3)no2)CC1	?	?	2.5µM*	i	-11%	2.4µM*	2.2µM*	-7%	1.7µM*
Cn1cc(CC(=O)N2CCCc3ncc(C(=O)Nc4cccc(Cl)c4)cc32)c2ccccc21	?	?	-24%	i	2%	-30%	-28%	-1%	-23%
Cc1nn2c(c1-c1ccccc1Oc1ccccc1)N(C(=O)Cc1ccc(O)cc1)CCC2	89µM*	79µM*	20µM*	i	4%[88.5 µM]	35µM*	28µM*	1%[86.2 µM]	?
CCCS(=O)(=O)N1CCCC1c1nc2ccccc2s1 (centres undefined)	?	-29%	9%	i	-38%	nt	nt	nt	nt
SMILES	HEK293 tox	3T3 cytotox	hNpr1 antagonist	Luciferase inh	GPT2 inh	NPR1 antag cnf	NPR2 antag	FLuc inh counter	GloSensor ctrl
COc1cccc(-c2noc(CC3CCN(C(=O)c4ccc(C(C)C)cc4)CC3)n2)c1	35µM*	?	10µM*	i	0%	14µM*	17µM*	-5%	14µM*
COc1c[nH]c(CN2CCCC(Nc3ccc(C(C)C)cc3)C2)cc1=O (centres undefined)	?	?	?	i	1%	22µM*	19µM*	-1%	22µM*
O=C1CCN(Cc2ccc(C(F)(F)F)cc2)CCCC(c2nc(-c3cccnc3)no2)CCN1 (centres undefined)	45µM*	?	8.9µM*	i	-7%	17µM*	17µM*	2%	15µM*
O=C(Nc1ccc(Oc2ccccc2)cc1)O[C@@H]1CO[C@H]2[C@@H]1OC[C@@H]2NCC1CCCCC1	?	?	?	i	-5%	22µM*	17µM*	-1%	22µM*
C=CCn1cc2c3c(cccc31)[C@H](CC(C)C)N[C@H](C(=O)NCc1ccccc1)C2	?	?	-17%[70.6 µM]	i	-11%[88.5 µM]	nt	nt	nt	nt
CN(C)c1ccc(C(=O)N[C@H]2CO[C@H]3[C@@H]2OC[C@@H]3n2nnnc2Oc2cccc(N(C)C)c2)cc1	?	-28%	11µM*	i	2%	14µM*	15µM*	-3%	12µM*
COc1ccc(NC(=O)N2Cc3[nH]cnc3C[C@H]2c2nc(-c3ccc(C(F)(F)F)cc3)no2)cc1	?	?	-4%	?	-13%	nt	nt	nt	nt
CN1CC(=O)N(C2CCCNCC2)Cc2c(NCCCN3CCCCC3)ncnc21 (centres undefined)	2%	i	nt	nt	i	nt	nt	nt	nt
COc1cccc(CNC(=O)c2cc(-c3cccs3)c3cccn3n2)c1	?	?	nt	nt	i	nt	nt	nt	nt
COc1cc(N2CCC(CO)(Cc3ccccc3C(F)(F)F)CC2)ncn1	?	?	11µM*	i	5%	19µM*	19µM*	-2%	15µM*
